PubChem BioAssay (NCATS)
Where “and” joins values, the source holds several entries; their conditions need not be identical. Identical values can stand only once. Results filed as inconclusive are left out. Calls of active or inactive are those of the source. Calls follow the shape of the dose curve; as a rule, active = well fitted curve in the direction sought with a large enough effect; inconclusive = small, poorly fitted or top-dose-only effect, or another doubt; inactive = no such curve, though single readings can be large; an effect the other way counts as inactive or inconclusive.

Assays:
[1] = qHTS assay for measurement of the activity of small molecule inhibitors on Zika virus induced Caspase-3 activity in human astrocytoma cells (AID 1224859); also: potency is read from the fitted curve at half-maximal effect
Procedure, shortened: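 Compound added 1 h pre-infection; ZIKV 2 FFU/cell on SNB-19 cells, 6 h, 37 C/5% CO2. Caspase-Glo 3/7 luminescence; values as % inhibition of ZIKV-induced caspase activity.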

[2] = qHTS Screen of the MIPE 4.0 Collection Against Ewings Sarcoma (RDES) (AID 1259252); also: nearly all actives have a fitted effect of over 35% in size; also: potency is read from the fitted curve at half-maximal effect
Procedure, shortened: (§1)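 Measured: ATP luminescence (CellTiter-Glo) 10 min after reagent addition, following 48 h drug treatment. Relative luciferase units converted to percent activity, with no-cell wells as full and DMSO wells as zero inhibition.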

[3] = qHTS Screen of the MIPE 4.0 Collection Against Ewings Sarcoma (TC71) (AID 1259253); also: nearly all actives have a fitted effect of over 40% in size; also: potency is read from the fitted curve at half-maximal effect
Procedure, shortened: as §1

[4] = qHTS Screen of the MIPE 4.0 Collection Against Ewings Sarcoma (EW8) (AID 1259255); also: nearly all actives have a fitted effect of over 35% in size; also: potency is read from the fitted curve at half-maximal effect
Procedure, shortened: as §1

[5] = qHTS Screen of the MIPE 4.0 Collection Against Ewings Sarcoma (TC32) (AID 1259256); also: nearly all actives have a fitted effect of over 45% in size; also: potency is read from the fitted curve at half-maximal effect
Procedure, shortened: as §1

[6] = P-glycoprotein substrates identified in KB-8-5-11 adenocarcinoma cell line, qHTS therapeutic library screen (AID 1346987); also: nearly all actives have a fitted effect of over 65% in size; also: potency is read from the fitted curve at half-maximal effect
Procedure, shortened: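 P-gp-mediated resistance screen: KB-8-5-11 cells treated 72 h with compounds in dose-response. CellTiter-Glo viability.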

[7] = NS1 protein of Zika virus - qHTS assay to identify small molecule inhibitors in human HEK 293 cells (AID 1347053); also: nearly all actives have a fitted effect of over 55% in size; also: potency is read from the fitted curve at half-maximal effect
Procedure, shortened: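 HEK 293 cells pretreated with compound for 1 h, then infected with ZIKV MR766 (MOI 0.5) for 24 h at 37 C. NS1 detected by TR-FRET with two anti-NS1 antibodies; normalized to uninfected (0%) and infected (100%) wells.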

[8] = Identifying Small Molecule Inhibitors of Pancreatic Cancer Stem Cells (SN12C, Adherent) (AID 1259358);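 also: cell survival measured after 48 h of compound exposure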; also: potency is read from the fitted curve at half-maximal effect
Procedure, shortened: (§2)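 After a 4 h attachment period, compounds were pinned into wells and cultures held 48 h under standard incubator conditions. Viability was then measured as CellTiter-Glo luminescence following 10 min at room temperature.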

[9] = Identifying Small Molecule Inhibitors of Pancreatic Cancer Stem Cells (A278, Adherent) (AID 1259361);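 also: viability read after 48 h compound exposure; nearly all actives have a fitted effect of over 35% in size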
Procedure, shortened: as §2

[10] = P-glycoprotein substrates identified in KB-3-1 adenocarcinoma cell line, qHTS therapeutic library screen (AID 1346986); also: nearly all actives have a fitted effect of over 60% in size;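 also: potency is read from the fitted curve at half-maximal effect; potency is for cytotoxicity meaning loss of cell viability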
Procedure, shortened: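 KB-3-1 parental cells and P-gp-overexpressing KB-8-5-11 (colchicine omitted during assay) plated at 500 cells/well, dosed in dose-response, incubated 72 h at 37 degree C. CellTiter-Glo luminescence read; KB-8-5-11 also tested with tariquidar.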

[11] = Identifying Small Molecule Inhibitors of Pancreatic Cancer Stem Cells (SN12C, Spheroid) (AID 1259360); details: Potency: SN12C spheroid viability; also: potency is read from the fitted curve at half-maximal effect
Procedure, shortened: (§3)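 Spheroids grown 14 days in stem cell media on nonadherent hydrogel before screening; cells attached 4 h, then compound exposure 48 h at 37C, 5% CO2. CellTiter-Glo luminescence normalized to DMSO (no inhibition) and no-cell wells (full inhibition).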

[12] = Identifying Small Molecule Inhibitors of Pancreatic Cancer Stem Cells (A2780, Spheroid) (AID 1259357); details: Potency: A2780 spheroid viability; also: potency is read from the fitted curve at half-maximal effect;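 also: spheroids pre-formed over 14 days in stem cell medium on hydrogel; compound exposure lasted 48 h before the ATP luminescence read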
Procedure, shortened: as §3

[13] = Identifying Small Molecule Inhibitors of Pancreatic Cancer Stem Cells (Panc1, Spheroid) (AID 1259359);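 also: compound exposure lasted 48 h before reading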; also: potency is read from the fitted curve at half-maximal effect
Procedure, shortened: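 Adherent (2D) versus sphere (3D) formats; spheres generated 14 d in SCM beforehand. Compound transferred by pin tool after 4 h, 48 h incubation, CellTiter-Glo endpoint.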

[14] = Identifying Small Molecule Inhibitors of Pancreatic Cancer Stem Cells (Panc1, Adherent) (AID 1259362); details: Potency: viability; also: potency is read from the fitted curve at half-maximal effect
Procedure, shortened: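 Pre-formed 14-day tumor spheroids or adherent cells dosed and incubated 48 h, 37C, 5% CO2. Viability assessed by CellTiter-Glo.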

[15] = qHTS assay to identify small molecule inhibitors of chordoma cells - UCH-1 (AID 1259355); also: nearly all actives have a fitted effect of over 55% in size
Procedure, shortened: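 Luminescent ATP read-out (CellTiter-Glo, 30min at room temperature) measured viability of UCH-1 cells exposed for 48hr to test drugs at 15 concentrations, co-dosed with a five-agent combination of auranofin, camptothecin, doxorubicin, rubitecan and topotecan.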

Structure (SMILES) | Potency [1] | Potency [2] | Potency [3] | Potency [4] | Potency [5] | Potency [6] | Potency [7] | Potency [8] | IC50 (viability decrease) [9] | Potency [10] | Potency [11] | Potency [12] | Potency [13] | Potency [14] | Potency [15]
C=CC(=O)Nc1cccc(Oc2nc(Nc3ccc(N4CCN(C)CC4)cc3)ncc2Cl)c1 | inactive | 2.35 µM (active) | 14.8 µM (active) | 2.64 µM (active) | 2.64 µM (active) | 3.32 µM (active) and 7.31 µM (active) | 13.2 µM (active) | – | – | – | – | – | – | – | –
CCc1cc2c(cc1N1CCC(N3CCOCC3)CC1)C(C)(C)c1[nH]c3cc(C#N)ccc3c1C2=O | inactive | inactive | inactive | inactive | inactive | – | inactive | – | – | – | – | – | – | – | –
Nc1ccn([C@@H]2O[C@H](CO)[C@H](O)C2(F)F)c(=O)n1 | inactive | 0.0526 µM (active) | 0.0418 µM (active) | 0.0166 µM (active) | 0.0187 µM (active) | – | 0.743 µM (active) | – | – | – | – | – | – | – | –
COc1cc2c(Oc3ccc4[nH]c(C)cc4c3F)ncnc2cc1OCCCN1CCCC1 | inactive | 23.5 µM (active) | 23.5 µM (active) | – | 16.6 µM (active) | – | inactive | 2.35 µM (active) | 16.6 µM (active) | 23.1 µM (active) | – | – | – | – | –
CC(C)=CCCC(C)=CCCC(C)=CCSc1ccccc1C(=O)O | inactive | 2.35 µM (active) | 2.35 µM (active) | – | 1.87 µM (active) | – | – | – | – | – | inactive | – | – | – | –
CC1(C)OC2=C(C(=O)c3ccccc3C2=O)[C@H](NCc2ccccc2)[C@H]1O | inactive | – | 2.64 µM (active) | 2.96 µM (active) | 3.32 µM (active) | 9.35 µM (active) | – | – | – | – | 23.5 µM (active) | 14.8 µM (active) | 0.743 µM (active) | 3.32 µM (active) | –
CC(C)c1ccccc1Cc1cc(C(=O)Nc2ccc(S(=O)(=O)c3ccccc3C(C)(C)C)cc2)c(O)c(O)c1O | inactive | 7.43 µM (active) | 7.43 µM (active) | – | 8.33 µM (active) | 9.35 µM (active) | – | – | – | – | inactive | – | – | – | –
COC(=O)Nc1nc2ccc(C(=O)c3ccc(F)cc3)cc2[nH]1 | inactive | 0.743 µM (active) | 1.05 µM (active) | – | 0.372 µM (active) | 418 nM (active) and 1.03 µM (active) | – | – | – | – | – | – | – | – | –
CN1c2cc(O)c(N=NC(N)=O)cc2CC1S(=O)(=O)O (configuration not stated) | inactive | inactive | inactive | – | inactive | inactive | inactive | – | – | inactive | – | – | – | – | inactive
CC(=O)OCC(=O)[C@@]1(O)[C@H](C)C[C@H]2[C@@H]3C=C(C)C4=Cc5c(cnn5-c5ccccc5)C[C@]4(C)[C@@H]3[C@@H](O)C[C@@]21C | inactive | – | 6.62 µM (active) | 7.43 µM (active) | 5.9 µM (active) | inactive | 11.8 µM (active) | – | 13.2 µM (active) | inactive | 20.9 µM (active) | inactive | 14.8 µM (active) | – | –
COCCn1c2c([n+](Cc3cnccn3)c1C)C(=O)c1ccccc1C2=O | 1.32 µM (active) | 0.0021 µM (active) | 0.0166 µM (active) | – | 0.0053 µM (active) | – | 0.0372 µM (active) | 0.0264 µM (active) | 0.0066 µM (active) | – | 0.105 µM (active) | 0.0132 µM (active) | inactive | inactive | –
Nc1nc(-c2nn(Cc3ccccc3F)c3ncccc23)nc(N)c1N1CCOCC1 | inactive | inactive | inactive | – | inactive | inactive | inactive | inactive | inactive | – | inactive | – | – | – | –
CN(C)CC=CC(=O)Nc1cc2c(Nc3ccc(F)c(Cl)c3)ncnc2cc1O[C@H]1CCOC1 | inactive | 18.7 µM (active) | 16.6 µM (active) | – | 16.6 µM (active) | 9.35 µM (active) | inactive | – | 23.5 µM (active) | – | 23.5 µM (active) | – | 11.8 µM (active) | 1.48 µM (active) | –
O=c1[nH]nc(Sc2ncc([N+](=O)[O-])s2)n1-c1ccc2c(c1)OCCO2 | inactive | 7.43 µM (active) | 6.62 µM (active) | – | 2.96 µM (active) | 18.7 µM (active) | 9.35 µM (active) | – | 26.4 µM (active) | – | – | – | 5.26 µM (active) | – | –
Cc1cn(-c2cc(NC(=O)c3ccc(C)c(Nc4nccc(-c5cccnc5)n4)c3)cc(C(F)(F)F)c2)cn1 | inactive | inactive | inactive | – | inactive | – | – | – | – | – | inactive | – | – | – | –
O=C(NCCS(=O)(=O)c1ccc(C(F)(F)F)cn1)c1ccc(Cl)cc1 | inactive | inactive | inactive | – | inactive | – | inactive | – | inactive | inactive | inactive | – | – | – | –
